PubChem BioAssay AID602365 (National Center for Advancing Translational Sciences (NCATS), 2012)
Inconclusive results are not listed. Activity calls are given as the source filed them. Calls come from the whole dose curve; as a rule, active = well fitted inhibition curve with a large enough effect; inconclusive = small, poorly fitted or top-dose-only effect; inactive = flat fitted curve, though single readings scatter.

target: Luciferin 4-monooxygenase (Photinus pyralis) (UniProt P08659); test: FLuc inhibitory activity for the follow-up compounds in a biochemical assay with 1mM D-luciferin; conditions: purified FLuc, luminescence; series mostly up to 57.5 µM
Source text: NCGC Assay Overview: Firefly (Photinus pyralis) luciferase is one of the most commonly used transcriptional reporters. It is considered one of the more dynamically responsive reporters - that is, responsive to changes in reporter transcription - as it requires no post-translational modifications and is enzymatically active directly after protein synthesis (Wood, 1998). With no endogenous expression in mammalian cells and without the requirement of external excitation, it offers very little background signal, thus generally providing excellent signal to background for most assays. Previous profiling work to determine the prevalence of compounds that affect FLuc enzymatic activity (PubChem AID 411) identified that ~3% of the MLSMR library (then at ~72K) inhibited FLuc. […] Of the compounds identified in this profile that inhibited FLuc, 151 compounds were selected for further analysis, in an effort to better understand their mode of inhibiting FLuc. The assay described here was to determine the activity of the compounds in a FLuc assay that contained a KM concentration of ATP and a high concentration (1mM) of D-luciferin.
NCGC Assay Protocol Summary: Reagents: 50mM Tris acetate, pH 7.5; 10mM Mg acetate; 1mM D-luciferin (Sigma #L9504); 10uM ATP; 0.01% Tween-20; 0.05% BSA; 10nM P. pyralis luciferase (Sigma #L9506) Control compounds used were two known firefly luciferase inhibitors (3-(5-(3-chlorophenyl)-1,2,4-oxadiazol-3-yl)benzoic acid and 5-(2-fluorophenyl)-3-phenyl-1,2,4-oxadiazole), and DMSO. Three microliters containing firefly luciferase substrates in buffer (final concentrations: 50mM Tris acetate, pH 7.5, 10mM Mg acetate, 0.01% Tween-20, 0.05% BSA, 1mM D-luciferin, 10uM ATP) are dispensed into each well of a Greiner white, solid-bottom 1536-well format plate using a flying reagent dispenser (FRD). These assay plates were then treated with 23nL of compound or DMSO using a Kalypsys pin tool, which allows for delivery of a 12-point intraplate titration of each compound to the assay plate (quantitative HTS), with a final compound concentrations ranging from approximately ~60uM to 0.3nM. One microliter of firefly luciferase in […] Tris-acetate buffer was then delivered by FRD to each well for a final enzyme concentration of 10nM. Luciferase activity was then measured using a ViewLux CCD imager (PerkinElmer), with an average exposure time of 2-30 seconds (2X binning, medium/high gain).

Luciferin 4-monooxygenase (Photinus pyralis), sequence (P08659 whole entry, looked up): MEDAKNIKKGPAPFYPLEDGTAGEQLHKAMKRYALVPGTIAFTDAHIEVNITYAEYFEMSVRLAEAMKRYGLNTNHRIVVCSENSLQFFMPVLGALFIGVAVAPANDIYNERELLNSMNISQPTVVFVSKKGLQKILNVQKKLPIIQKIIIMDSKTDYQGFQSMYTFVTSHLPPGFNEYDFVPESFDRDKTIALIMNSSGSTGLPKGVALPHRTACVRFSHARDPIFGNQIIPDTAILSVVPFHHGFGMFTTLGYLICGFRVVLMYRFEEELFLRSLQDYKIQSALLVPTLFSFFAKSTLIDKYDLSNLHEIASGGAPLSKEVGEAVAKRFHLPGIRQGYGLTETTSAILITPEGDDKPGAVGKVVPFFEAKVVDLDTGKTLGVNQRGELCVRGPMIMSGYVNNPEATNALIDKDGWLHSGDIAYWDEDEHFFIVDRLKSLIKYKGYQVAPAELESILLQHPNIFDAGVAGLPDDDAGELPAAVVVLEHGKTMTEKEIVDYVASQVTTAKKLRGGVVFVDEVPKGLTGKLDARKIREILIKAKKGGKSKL

Potency, active:
Cc1c(NC(=O)c2cc(-n3cnnc3)ccc2Cl)cccc1-c1nc2ccccc2s1 0.919 µM
Cc1ccc(C(=O)Nc2cccc(C(=O)O)c2)cc1S(=O)(=O)N1CCCCC1 4.11 µM
COc1ccc(-c2cccc(C(=O)Nc3cccc(C(=O)O)c3)c2)cc1 18.3 µM
Nc1ccccc1-c1nc2ccccc2s1 18.3 µM
O=C(Nc1ccccc1C(=O)Nc1ccccc1C(=O)O)c1ccccc1 20.6 µM
COc1ccc2nc(NC(=O)c3cnccn3)sc2c1 6.51 µM
Cc1ccc2sc(-c3ccc(N)cc3)nc2c1 0.517 µM
Nc1ccc(-c2nc3cc(N)ccc3s2)cc1 18.3 µM
O=C(O)c1cccc(NC(=O)c2ccc(Cl)c(S(=O)(=O)N3CCCCCC3)c2)c1 3.26 µM
O=C(Nc1ccc(-c2nc3ccccc3s2)cc1)C1=COCCO1 0.366 µM
O=C(Nc1cccc(-c2nc3ccccc3s2)c1)c1cc(-n2cnnc2)ccc1Cl 8.19 µM
Cc1ccc(C(=O)Nc2cccc(C(=O)O)c2)cc1 4.11 µM
Nc1ccc2nc(-c3ccccc3)sc2c1 0.919 µM
O=C(O)c1ccc(NC(=O)c2cccc(NC(=O)c3cccs3)c2)cc1 32.6 µM
COc1cc(OC)cc(-c2nc3ccccc3s2)c1 18.3 µM
Nc1cccc(-c2nc3ccc(N)cc3s2)c1 2.59 µM
COc1ccc(C(=O)Nc2ccccc2C(=O)N/N=C/c2ccc(O)c(OC)c2)cc1 0.0103 µM
O=C(Nc1ccccc1C(=O)O)c1cccc(NC(=O)c2ccccc2Cl)c1 36.6 µM
CN(C)c1cccc(C(=O)Nc2ccc(-c3nc4ccccc4s3)cc2)c1 18.3 µM
CCOc1ccc2nc(NC(=O)c3ccccn3)sc2c1 2.06 µM
CCOc1ccc(C(=O)Nc2ccccc2C(=O)O)cc1 3.66 µM
CC(=O)Oc1ccc(C(=O)Nc2ccccc2C(=O)Nc2cccc(C(=O)O)c2)cc1 16.3 µM
COc1ccc(-c2nc3ccccc3s2)cc1O 0.651 µM
Cc1ccc(C(=O)Nc2cccc(C(=O)O)c2)cc1S(=O)(=O)N1CCCC1 4.61 µM
CN=c1scc(-c2ccccc2F)n1/N=C/c1ccc[nH]1 0.0819 µM
CCOc1ccc2nc(NC(=O)c3ccccc3)sc2c1 1.46 µM
Cc1ccc(C(=O)O/N=C(\N)c2ccccn2)cc1 0.183 µM
Cc1ccc2nc(-c3ccc(NC(=O)CN4CCN(C(=O)c5ccco5)CC4)cc3)sc2c1 14.6 µM
C/C(=N\NC(=O)c1ccccc1NC(=O)c1ccc(Cl)cc1)c1ccncc1 0.0517 µM

Potency, inactive:
O=C(Nc1ccccc1C(=O)O)c1cc(S(=O)(=O)Nc2cccc(F)c2)ccc1Cl
O=C(O)c1cccc(NC(=O)c2cccc(S(=O)(=O)N3CCc4ccccc43)c2)c1
O=C(Nc1ccccc1C(=O)O)c1cccc(S(=O)(=O)Nc2ccc(Br)cc2)c1
COc1ccc(C(=O)Nc2cccc(C(=O)O)c2)cc1S(=O)(=O)N1CCCC1
O=C(Nc1ccccc1-c1nc2ccccc2s1)c1ccc(Br)o1
COc1ccc(NS(=O)(=O)c2cccc(C(=O)Nc3ccccc3C(=O)O)c2)cc1
O=C(O)c1cccc(NC(=O)c2ccccc2NC(=O)c2ccco2)c1
COc1cc(OC)cc(C(=O)Nc2ccc(-c3nc4ccccc4s3)c(C)c2)c1
Cc1ccc(NS(=O)(=O)c2ccc(Cl)c(C(=O)Nc3cccc(C(=O)O)c3)c2)cc1
O=C(O)c1ccc(NC(=O)c2cccc(C(=O)Nc3ccc(C(=O)O)cc3)c2)cc1
Cc1ccc(C(=O)Nc2ccc(C(=O)O)cc2)cc1S(=O)(=O)NCc1ccccc1
